# Screen size: about 400,000 compounds; about 5,500 (1.4%) were called active. Another 9% or so got no clear call; they are omitted. The call rests on the fitted dose curve; in most records, active means well fitted cell-killing curve with a large enough effect; inconclusive means small, poorly fitted or top-dose-only effect, or effect the other way; inactive means flat fitted curve, though single readings scatter. Shown is part of a subset that was picked to be rich in actives. A call without a number means that no potency is given here.
# Test: qHTS assay for MDR1-selective chemotherapeutics: Primary screen using the parental adenocarcinoma cell KB-3-1; further: nearly all actives have a fitted effect of over 60% in size
# Details: KB-3-1 viability, CellTiter-Glo ATP luminescence, 72 h; series mostly up to 46.1 µM
# Procedure, shortened: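 Using CellTiter-Glo luminescence, growth of non-resistant KB-3-1 adenocarcinoma cells is assessed 72 h after pin-tool compound addition at 37 °C. Normalized responses across the concentration series yield fitted curves.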
# Potency means the concentration at half of the fitted maximal effect.
row,SMILES,Potency
1,COc1cc(C(=O)NCC(c2ccc(Cl)cc2)N2CCOCC2)cc(OC)c1OC (stereo not given),inactive
2,Cc1ccc(-n2c(SCC(=O)Nc3cccc(F)c3)nc3c(oc4ccccc43)c2=O)cc1C,inactive
3,COc1ccc(C(=O)NCC(c2ccc(N(C)C)cc2)N2CCc3ccccc32)c(OC)c1 (stereo not given),inactive
4,CN(NC(=O)c1ccccc1)c1nc2ccccc2nc1C(F)(F)F,2.91 µM (active)
5,Cc1ccccc1-c1nc(CS(=O)(=O)CC(=O)Nc2cc(Cl)cc(Cl)c2)c(C)o1,inactive
6,NCCCNC(=S)NCCCN(Cc1ccc(Cl)cc1)c1ccc(Br)cn1,inactive
7,CCN(CCCNC(=O)CSc1cc(=O)n(C)c2cc(Cl)ccc12)c1cccc(C)c1,inactive
8,COc1ccc(CCN2C(=O)N(c3cccc(OC)c3)C(=O)C2CC(=O)Nc2ccccc2)cc1 (stereo not given),inactive
9,Cc1cc(C(=O)CSc2nc(N)cc(=O)[nH]2)c(C)n1CCc1ccc(Cl)cc1,inactive
10,Cc1ccc(OCC(=O)Nc2ccc(Cl)c(-c3nc4ccccc4[nH]3)c2)cc1C,inactive
11,COc1cccc(CNC(=O)C(=O)NCC(c2cccs2)S(=O)(=O)c2ccccc2)c1 (stereo not given),inactive
12,Cc1cccc(NC(=S)N2CCC(C(=O)c3ccc(F)cc3)CC2)c1,inactive
13,COc1ccccc1NC(=O)C(=O)c1cc(C)n(-c2ccccc2F)c1C,inactive
14,CCOc1ccc(/C=C(\C#N)c2nc3ccccc3c(=O)[nH]2)cc1OC,inactive
15,COc1ccc(OC)c(C(c2nnnn2C(C)(C)C)N2CCc3ccccc3C2)c1 (stereo not given),23.1 µM (active)
16,CCOc1ccc(C(NC(=O)c2cc(OC)c(OC)c(OC)c2)c2cc(Cl)c3cccnc3c2O)cc1 (stereo not given),inactive
17,O=C(COc1ccccc1C(=O)Nc1ccccc1)Nc1cccc(F)c1,inactive
18,COc1cc(NC(=O)CCn2nc(C)cc2C)cc(OC)c1OC,inactive
19,CCOC(=O)c1cc(-c2ccc(OC)c(S(=O)(=O)Nc3ccc(OC)cc3OC)c2)on1,inactive
20,Cc1ccc(C)c(Oc2c(C(F)(F)F)oc3c(CN4CCN(C)CC4)c(O)ccc3c2=O)c1,inactive
21,O=C(Nc1cc(S(=O)(=O)N2CCCCC2)ccc1Cl)C1COc2ccccc2O1 (stereo not given),inactive
22,CC1(C)C=Cc2c(ccc(C(=O)/C=C/c3ccccc3)c2O)O1,inactive
23,CCn1c(/C=C/c2ccc([N+](=O)[O-])o2)nc2ccccc2c1=O,3.26 µM (active)
24,O=c1cc(COc2cccc(C(F)(F)F)c2)nc2sc3c(n12)CCCC3,inactive
25,CC(C)Cn1c(-c2ccc(S(=O)(=O)N3CCOCC3)cc2)csc1=Nc1cc(Cl)ccc1Cl,inactive

row,SMILES,Potency
1,COc1ccc(CNC(=O)CSc2nc3ccccc3nc2Cc2ccccc2)cc1,inactive
2,CCc1cccc(NC(=O)CN(C)S(=O)(=O)c2ccc3[nH]c4c(c3c2)CCCC4)c1,inactive
3,COc1ccc(N(CC(=O)Nc2cc(OC)ccc2OC)S(=O)(=O)c2c(C)noc2C)cc1,18.4 µM (active)
4,O=C(CC1Oc2ccccc2NC1=O)NCc1ccc(F)cc1 (stereo not given),inactive
5,COc1cc(CCC(=O)N2CCN(c3ccccc3Cl)CC2)cc(OC)c1OC,inactive
6,O=C(CSc1nc2c(c(=O)[nH]1)CN(Cc1ccc(F)cc1)CC2)Nc1ccccc1Cl,inactive
7,CCc1ccc(NC(=O)Cn2c(=O)n(CCC(=O)NCc3ccc4c(c3)OCO4)c(=O)c3ccccc32)cc1,inactive
8,CCOC(=O)c1c(NC(=O)CSc2cn(CCNC(=O)c3cccc(C(F)(F)F)c3)c3ccccc23)sc2c1CCC2,inactive
9,Cc1ccccc1-c1nc2cc(NC(=O)c3cccc(OCCC(C)C)c3)ccc2o1,inactive
10,CC(C)c1cc(C(=O)N/N=C/C(Br)=C/c2ccccc2)n[nH]1,10.3 µM (active)
11,CCc1cccc(C)c1NS(=O)(=O)c1ccc(-c2cc(C)no2)s1,1.16 µM (active)
12,COc1ccc(NC(=O)CCN2CCN(CCO)CC2)cc1,inactive
13,O=C(Nc1nnc(Cc2ccc(Cl)cc2)s1)c1cccnc1,inactive
14,COc1cccc(NC(=O)CSc2cc(=O)n(C)c3ccc(Cl)cc23)c1,inactive
15,OC(CBr)CN1CCCCC1 (stereo not given),inactive
16,N#Cc1nc(/C=C/c2ccc(F)cc2)oc1NCc1ccc(F)cc1,inactive
17,COC(=O)C(C)Oc1ccc2c(-c3cccc([N+](=O)[O-])c3)cc(=O)oc2c1 (stereo not given),inactive
18,CC1CCN(S(=O)(=O)c2ccc3c(ccn3CCC(=O)NCc3ccc(N(C)C)cc3)c2)CC1,inactive
19,CCOC(=O)c1c(NC(=O)c2cc(-c3ccc(Cl)cc3)on2)sc2c1CCCC2,inactive
20,COc1ccc(-c2noc(CSc3nnc(-c4ccccc4)n3-c3ccc(F)cc3)n2)c(OC)c1,inactive
21,Cc1ccc(CNC(=O)CSc2c(C)cnc3c2c(=O)n(C)c(=O)n3C)cc1,inactive
22,O=S(=O)(NCC(c1ccco1)N1CCOCC1)c1cc(F)ccc1F (stereo not given),inactive
23,NS(=O)(=O)c1ccc(NC(=O)C(=O)Nc2ccc3nc4n(c(=O)c3c2)CCCCC4)cc1,inactive
24,Cc1cccc(NC(=O)Cn2cc(S(=O)(=O)Cc3ccccc3Cl)c3ccccc32)c1,inactive
25,O=c1[nH]c(CCl)nc2cc(-c3ccc(Cl)cc3)sc12,9.2 µM (active)

row,SMILES,Potency
1,Cc1cc(C(=O)CSc2nc(N)cc(=O)[nH]2)c(C)n1-c1cccc(F)c1,5.8 µM (active)
2,Cc1ccc2nc(NC(=O)c3nc(SCc4ccccc4F)ncc3Cl)sc2c1,inactive
3,CCC(O)CNc1nc(-n2nc(C)cc2C)nc2sc3c(c12)CC(C)(C)OC3 (stereo not given),inactive
4,Cc1csc(NC(=S)Nc2cccc(Cl)c2)n1,20.6 µM (active)
5,CC[C@]1(O)C[C@@H]2CN(CCc3c([nH]c4ccccc34)[C@@](C(=O)OC)(c3cc4c(cc3OC)N(C)[C@H]3[C@@](O)(C(=O)OC)[C@H](OC(C)=O)[C@]5(CC)C=CCN6CC[C@]43[C@@H]65)C2)C1,0.164 µM (active)
6,CCc1ccccc1NS(=O)(=O)c1ccc2nc(-c3ccccc3)[nH]c2c1,inactive
7,CCc1ccc2oc(-c3ccc(C)c(NC(=O)/C=C/c4ccco4)c3)nc2c1,inactive
8,CN(C)c1ccc(/C=C/c2sc3ccccc3[n+]2CCCCBr)cc1,1.3 µM (active)
9,CCCCn1c(CNC(=O)C23CC4CC(CC(C4)C2)C3)nnc1SCC(=O)Nc1ccc(C)cc1,inactive
10,COc1ccc2cc(CNc3ccc(OC)c(OC)c3)c(=O)n(CC(=O)Nc3ccccc3F)c2c1,inactive
11,COc1cc(NC(=O)c2nn(-c3ccc(C)cc3)c(=O)c3c2c2ccccc2n3C)cc(OC)c1OC,inactive
12,CCOCCC(=O)Nc1ccc2c(c1)c(=O)n(C)n2-c1ccc2ccccc2c1,3.66 µM (active)
13,COc1cc2[nH]c(C)c(CCN3CCN(c4ccccc4)CC3)c2cc1OC,inactive
14,Cc1ccc(Cl)cc1NC(=O)C(C)n1nnc2sc(-c3ccccc3)cc2c1=O (stereo not given),inactive
15,Cc1cc2c(cc3c(SCc4cccc(Cl)c4)nnc(C)n32)o1,inactive
16,COc1ccccc1N1CCN(C(=O)C2CCN(S(=O)(=O)c3c(C)noc3/C=C/c3ccc(C)cc3)CC2)CC1,inactive
17,COc1ccccc1CNC(=O)CCn1c(=O)sc2ccccc21,inactive
18,CCN(CCCNC(=O)Cn1ncc2c([nH]c3ccccc32)c1=O)c1cccc(C)c1,inactive
19,CCCS(=O)(=O)N1CCC(n2c(C(F)(F)F)nc3cccnc32)CC1,inactive
20,O=C(NCc1ccccc1)C(=O)NCC(c1ccco1)S(=O)(=O)c1ccc(Cl)cc1 (stereo not given),inactive
21,CCOC(=O)c1cc2cc(C)ccc2[nH]1,inactive
22,Cc1ccc(C(=O)Nc2cc3c(cc2N2CCCC2)n(C)c(=O)c(=O)n3C)cc1,inactive
23,Cn1c(=O)c2c(nc(Oc3ccc(C#N)cc3)n2Cc2ccc(Cl)cc2Cl)n(C)c1=O,inactive
24,Cn1nc(-c2ccccc2)c(CSc2cccc(Cl)c2)c1Cl,23.1 µM (active)
25,COc1ccccc1CNC(=O)C(Cc1ccccc1)NS(=O)(=O)c1ccc2c(c1)oc(=O)n2C (stereo not given),inactive

row,SMILES,Potency
1,Cc1ccc2c(c1)c1c(c(=O)n(-c3ccccc3)c(=O)n1CC(=O)c1ccc(Cl)cc1)n2C,inactive
2,O=C1O/C(=C\c2ccc(O)cc2)C(O)=C1c1ccc(O)cc1,inactive
3,CC1(C(=O)O)CCN1C(=O)/C=C/c1ccccc1 (stereo not given),inactive
4,COc1ccc(NC(=S)SC)cc1OC,inactive
5,CN(C)C1CN(Cc2cn(Cc3ccccc3)nn2)S(=O)(=O)C1 (stereo not given),inactive
6,COC(=O)c1ccccc1NC(=O)c1cnn(-c2ccc(F)cc2)c1-n1cccc1,inactive
7,CCOc1ccc(Nc2nc3c(S(=O)(=O)c4cccc(Cl)c4)nnn3c3ccsc23)cc1,inactive
8,CCN1CCC(N(Cc2ccc(F)cc2)C(=O)Nc2cc(C)ccc2C)CC1,inactive
9,Cc1ccc(C(=O)C[n+]2cc(-c3ccccc3)n3c2CCCCC3)cc1,8.2 µM (active)
10,CN(C)c1ccc(C=Nc2ccc(/C=C/c3ccnc4ccccc34)cc2)cc1,inactive
11,O=C(CCn1c(=O)c2ccccc2n(Cc2ccc(Cl)cc2)c1=O)NCc1ccc2c(c1)OCO2,inactive
12,Cc1cc2ccccc2n1CCNC(=O)c1ccc(F)cc1,inactive
13,CCCCc1c(-c2ccc(Br)cc2)ncn1CCc1ccccc1OC,16.4 µM (active)
14,COc1cc(OC)c(N2CC(C(=O)Nc3cc(Cl)ccc3N3CCOCC3)CC2=O)cc1Cl (stereo not given),5.8 µM (active)
15,O=C1CC(c2ccc(F)cc2F)c2cc3c(cc2N1)OCO3 (stereo not given),inactive
16,Cc1ccc(Oc2c(C(F)(F)F)oc3c(CN4CCCCC4)c(O)ccc3c2=O)cc1,inactive
17,COc1ccc2c(c1)c(N1CCCC1=O)c(C(=O)Nc1ccccc1C(F)(F)F)n2C,inactive
18,CCOc1ccc(OCC)c(NC(=O)c2cc(C)nc3c2c(C)nn3-c2cccc(Cl)c2C)c1,inactive
19,CCN1CCN(C(c2ccc(C)cc2)c2c(O)cc(C)n(Cc3ccco3)c2=O)CC1 (stereo not given),inactive
20,CN(C)c1ccc(/C=c2\[nH]c(=O)/c(=C/c3ccc(N(C)C)cc3)[nH]c2=O)cc1,inactive
21,Cc1cccn2c(=O)c3cc(C(=O)NC(C)c4ccccc4)c(=N)n(CCCO)c3nc12 (stereo not given),inactive
22,CCn1c(C(O)c2cc(OC)ccc2OC)nc2ccccc21 (stereo not given),inactive
23,Cc1ccc(-c2nnc3ccc(SCC(N)=O)nn23)cc1,inactive
24,COc1ccc(-c2cc(NC=O)c3ncc(-c4cc(OC)c(OC)c(OC)c4)n3c2)c(OC)c1,1.3 µM (active)
25,O=C(Cn1c(=O)n(Cc2ccccc2)c(=O)c2sc3ccccc3c21)Nc1ccccc1F,inactive

# Reference: PubChem BioAssay AID1347075 (National Center for Advancing Translational Sciences (NCATS), 2019)
